{
  "source": "PubChem BioAssay AID1159580",
  "about": "(chemical genetic matrix, 2015)",
  "assay": "chemical genetic growth profiling, strain panel (AID 1159580);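 also: tested at 20 µM; growth read once vehicle control cultures reached saturation at 30 °C; 1 = growth at the plate median or of vehicle wells; lower values mean less growth of the strain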",
  "conditions": "S. cerevisiae deletion strains, growth OD",
  "note": "The campaign covered roughly 5,500 compounds. About 2,000 (36%) were called active. Roughly 18% stayed inconclusive and do not appear here. Some of the results follow. Values without a mark were called inactive. Rule as the data show it: active = normalized growth mostly below about 0.91 (no sharp cut-off); inconclusive = no clear call, values can overlap the other calls; inactive = mostly above about 0.92.",
  "data": [
    {"smiles": "COc1ccc(-c2oc3ccccc3c(=O)c2O)cc1OC", "values": [
      {"measurement": "normalized growth", "setting": "locus YAL021C, strain ccr4, hits give low values", "value": "0.164 (active)"},
      {"measurement": "normalized growth", "setting": "locus YAL026C, strain drs2, hits give low values", "value": "0.512 (active)"},
      {"measurement": "normalized growth", "setting": "locus YAL030W, strain snc1, hits give low values", "value": "0.739 (active)"},
      {"measurement": "normalized growth", "setting": "locus YBL061C, strain skt5, hits give low values", "value": "0.631 (active)"},
      {"measurement": "normalized growth", "setting": "locus YBR009C, strain hhf1, hits give low values", "value": "0.639 (active)"},
      {"measurement": "normalized growth", "setting": "locus YBR023C, strain chs3, hits give low values", "value": "0.587 (active)"},
      {"measurement": "normalized growth", "setting": "locus YBR171W, strain sec66, hits give low values", "value": "0.848 (active)"},
      {"measurement": "normalized growth", "setting": "locus YBR231C, strain swc5, hits give low values", "value": "0.509 (active)"},
      {"measurement": "normalized growth", "setting": "locus YBR279W, strain paf1, hits give low values", "value": "0.697 (active)"},
      {"measurement": "normalized growth", "setting": "locus YCL011C, strain gbp2, hits give low values", "value": "0.617 (active)"},
      {"measurement": "normalized growth", "setting": "locus YCL016C, strain dcc1, hits give low values", "value": "0.782 (active)"},
      {"measurement": "normalized growth", "setting": "locus YCL061C, strain MRC1, hits give low values", "value": "0.753 (active)"},
      {"measurement": "normalized growth", "setting": "locus YCL069W, strain vba3, hits give low values", "value": "0.762 (active)"},
      {"measurement": "normalized growth", "setting": "locus YCR088W, strain abp1, hits give low values", "value": "0.865 (active)"},
      {"measurement": "normalized growth", "setting": "locus YDL005C, strain med2, hits give low values", "value": 0.915},
      {"measurement": "normalized growth", "setting": "locus YDL040C, strain nat1, hits give low values", "value": "0.902 (active)"},
      {"measurement": "normalized growth", "setting": "locus YDR001C, strain nth1, hits give low values", "value": "0.914 (active)"},
      {"measurement": "normalized growth", "setting": "locus YDR069C, strain doa4, hits give low values", "value": "0.175 (active)"},
      {"measurement": "normalized growth", "setting": "locus YDR137W, strain rgp1, hits give low values", "value": "0.505 (active)"},
      {"measurement": "normalized growth", "setting": "locus YDR159W, strain sac3, hits give low values", "value": "0.748 (active)"},
      {"measurement": "normalized growth", "setting": "locus YDR195W, strain ref2", "value": "0.809 (active)"},
      {"measurement": "normalized growth", "setting": "locus YDR297W, strain sur2, hits give low values", "value": "0.557 (active)"},
      {"measurement": "normalized growth", "setting": "locus YDR334W, strain swr1, hits give low values", "value": "0.524 (active)"},
      {"measurement": "normalized growth", "setting": "locus YDR335W, strain msn5, hits give low values", "value": "0.683 (active)"},
      {"measurement": "normalized growth", "setting": "locus YDR392W, strain spt3, hits give low values", "value": "0.553 (active)"},
      {"measurement": "normalized growth", "setting": "locus YEL003W, strain gim4, hits give low values", "value": "0.6 (active)"},
      {"measurement": "normalized growth", "setting": "locus YEL037C, strain rad23, hits give low values", "value": "0.692 (active)"},
      {"measurement": "normalized growth", "setting": "locus YEL061C, strain CIN8 (second series), hits give low values", "value": "0.882 (active)"},
      {"measurement": "normalized growth", "setting": "locus YER015W, strain faa2, hits give low values", "value": "0.4 (active)"},
      {"measurement": "normalized growth", "setting": "locus YER016W, strain bim1, hits give low values", "value": "0.826 (active)"},
      {"measurement": "normalized growth", "setting": "locus YER111C, strain swi4, hits give low values", "value": "0.696 (active)"},
      {"measurement": "normalized growth", "setting": "locus YER155C, strain BEM2 (second series), hits give low values", "value": "0.687 (active)"},
      {"measurement": "normalized growth", "setting": "locus YFR010W, strain ubp6, hits give low values", "value": "0.633 (active)"},
      {"measurement": "normalized growth", "setting": "locus YGL167C, strain pmr1, hits give low values", "value": "0.742 (active)"},
      {"measurement": "normalized growth", "setting": "locus YGL173C, strain kem1, hits give low values", "value": "0.37 (active)"},
      {"measurement": "normalized growth", "setting": "locus YGL227W, strain vid30, hits give low values", "value": 0.949},
      {"measurement": "normalized growth", "setting": "locus YGL240W, strain doc1, hits give low values", "value": "0.772 (active)"},
      {"measurement": "normalized growth", "setting": "locus YGL253W, strain hxk2, hits give low values", "value": "0.544 (active)"},
      {"measurement": "normalized growth", "setting": "locus YHR013C, strain ard1, hits give low values", "value": "0.466 (active)"},
      {"measurement": "normalized growth", "setting": "locus YHR027C, strain rpn1, hits give low values", "value": "0.315 (active)"},
      {"measurement": "normalized growth", "setting": "locus YHR030C, strain SLT2, hits give low values", "value": 1.01},
      {"measurement": "normalized growth", "setting": "locus YHR079C, strain IRE1, hits give low values", "value": 0.983},
      {"measurement": "normalized growth", "setting": "locus YHR142W, strain chs7, hits give low values", "value": "0.533 (active)"},
      {"measurement": "normalized growth", "setting": "locus YJL092W, strain hpr5, hits give low values", "value": "0.812 (active)"},
      {"measurement": "normalized growth", "setting": "locus YJL095W, strain BCK1 (second series), hits give low values", "value": "0.548 (active)"},
      {"measurement": "normalized growth", "setting": "locus YJL095W, strain BCK1, hits give low values", "value": 0.962},
      {"measurement": "normalized growth", "setting": "locus YJL115W, strain asf1, hits give low values", "value": "0.901 (active)"},
      {"measurement": "normalized growth", "setting": "locus YJL129C, strain trk1, hits give low values", "value": "0.721 (active)"},
      {"measurement": "normalized growth", "setting": "locus YJL154C, strain vps35, hits give low values", "value": "0.809 (active)"},
      {"measurement": "normalized growth", "setting": "locus YJL164C, strain tpk1, hits give low values", "value": "0.497 (active)"},
      {"measurement": "normalized growth", "setting": "locus YJL166W, strain qcr8, hits give low values", "value": "0.527 (active)"},
      {"measurement": "normalized growth", "setting": "locus YJL187C, strain SWE1, hits give low values", "value": "0.635 (active)"},
      {"measurement": "normalized growth", "setting": "locus YJR066W, strain TOR1, hits give low values", "value": 0.948},
      {"measurement": "normalized growth", "setting": "locus YKL160W, strain elf1, hits give low values", "value": "0.766 (active)"},
      {"measurement": "normalized growth", "setting": "locus YKR026C, strain gcn3, hits give low values", "value": "0.915 (active)"},
      {"measurement": "normalized growth", "setting": "locus YKR091W, strain srl3, hits give low values", "value": "0.875 (active)"},
      {"measurement": "normalized growth", "setting": "locus YLL001W, strain dnm1, hits give low values", "value": "0.692 (active)"},
      {"measurement": "normalized growth", "setting": "locus YLL026W, hits give low values", "value": "0.798 (active)"},
      {"measurement": "normalized growth", "setting": "locus YLL041C, strain sdh2, hits give low values", "value": "0.85 (active)"},
      {"measurement": "normalized growth", "setting": "locus YLR027C, strain aat2, hits give low values", "value": "0.673 (active)"},
      {"measurement": "normalized growth", "setting": "locus YLR113W, strain HOG1, hits give low values", "value": 0.957},
      {"measurement": "normalized growth", "setting": "locus YLR221C, strain rsa3, hits give low values", "value": "0.644 (active)"},
      {"measurement": "normalized growth", "setting": "locus YLR258W, strain gsy2, hits give low values", "value": "0.733 (active)"},
      {"measurement": "normalized growth", "setting": "locus YLR262C, strain YPT6 (second series), hits give low values", "value": "0.371 (active)"},
      {"measurement": "normalized growth", "setting": "locus YLR320W, strain mms22, hits give low values", "value": "0.537 (active)"},
      {"measurement": "normalized growth", "setting": "locus YLR342W, strain FKS1, hits give low values", "value": "0.61 (active)"},
      {"measurement": "normalized growth", "setting": "locus YLR357W, strain rsc2, hits give low values", "value": "0.626 (active)"},
      {"measurement": "normalized growth", "setting": "locus YLR370C, strain arc18, hits give low values", "value": "0.785 (active)"},
      {"measurement": "normalized growth", "setting": "locus YLR384C, strain iki3, hits give low values", "value": "0.76 (active)"},
      {"measurement": "normalized growth", "setting": "locus YML120C, strain ndi1, hits give low values", "value": "0.72 (active)"},
      {"measurement": "normalized growth", "setting": "locus YMR058W, strain fet3, hits give low values", "value": "0.113 (active)"},
      {"measurement": "normalized growth", "setting": "locus YMR125W, strain sto1, hits give low values", "value": 0.932},
      {"measurement": "normalized growth", "setting": "locus YMR129W, hits give low values", "value": "0.825 (active)"},
      {"measurement": "normalized growth", "setting": "locus YMR205C, strain PFK2, hits give low values", "value": "0.369 (active)"},
      {"measurement": "normalized growth", "setting": "locus YMR231W, strain pep5, hits give low values", "value": "0.555 (active)"},
      {"measurement": "normalized growth", "setting": "locus YNL071W, strain lat1, hits give low values", "value": "0.715 (active)"},
      {"measurement": "normalized growth", "setting": "locus YNL183C, strain NPR1, hits give low values", "value": 0.907},
      {"measurement": "normalized growth", "setting": "locus YNL209W, strain ssb2, hits give low values", "value": "0.222 (active)"},
      {"measurement": "normalized growth", "setting": "locus YNL248C, strain rpa49, hits give low values", "value": "0.783 (active)"},
      {"measurement": "normalized growth", "setting": "locus YNL322C, strain KRE1 (second series), hits give low values", "value": "0.776 (active)"},
      {"measurement": "normalized growth", "setting": "locus YNR049C, strain mso1, hits give low values", "value": "0.889 (active)"},
      {"measurement": "normalized growth", "setting": "locus YOR001W, strain rrp6, hits give low values", "value": "0.678 (active)"},
      {"measurement": "normalized growth", "setting": "locus YOR070C, strain gyp1, hits give low values", "value": "0.772 (active)"},
      {"measurement": "normalized growth", "setting": "locus YOR080W, strain dia2, hits give low values", "value": "0.445 (active)"},
      {"measurement": "normalized growth", "setting": "locus YOR083W, strain WHI5, hits give low values", "value": "0.617 (active)"},
      {"measurement": "normalized growth", "setting": "locus YOR106W, strain vam3, hits give low values", "value": "0.203 (active)"},
      {"measurement": "normalized growth", "setting": "locus YOR231W, strain MKK1, hits give low values", "value": 0.996},
      {"measurement": "normalized growth", "setting": "locus YOR265W, strain rbl2, hits give low values", "value": "0.655 (active)"},
      {"measurement": "normalized growth", "setting": "locus YOR270C, strain vph1, hits give low values", "value": "0.32 (active)"},
      {"measurement": "normalized growth", "setting": "locus YOR290C, strain snf2, hits give low values", "value": "0.607 (active)"},
      {"measurement": "normalized growth", "setting": "locus YPL051W, strain arl3, hits give low values", "value": "0.371 (active)"},
      {"measurement": "normalized growth", "setting": "locus YPL078C, strain atp4, hits give low values", "value": "0.74 (active)"},
      {"measurement": "normalized growth", "setting": "locus YPL106C, strain sse1, hits give low values", "value": "0.572 (active)"},
      {"measurement": "normalized growth", "setting": "locus YPL240C, strain hsp82, hits give low values", "value": "0.771 (active)"},
      {"measurement": "normalized growth", "setting": "locus YPL256C, strain CLN2, hits give low values", "value": 0.994}
    ]}
  ]
}
